MCF10A rereplic = inducers of DNA re-replication in MCF 10A breast cells. MCF 10A DNA re-replication, Hoechst nuclear intensity, 48 h. Potency, µM (series often up to 46.1 µM), most hits filed as activators. actives 2.9% (n = 350,000). AID 624296; further: nearly all actives have a fitted effect of over 50% in size
Gal4-VP16 FLuc = Gal4-VP16 reporter inhibition counter-screen; actives 3.5% (n = 310,000); Drosophila S2 Gal4-VP16 UAS-luciferase, luminescence, 20 h; Potency, µM (titrated, usually from 53.6 µM), hits mostly inhibitors; AID 2546;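 further: Gal4-VP16 expression switched on by copper sulfate through the metallothionein promoter; nearly all actives have a fitted effect of over 50% in size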
SW480 rereplic = DNA re-replication induction in SW480 cells. SW480 DNA re-replication, Hoechst DNA content imaging, 48 h. Potency, µM (doses to about 46.1 µM), most hits filed as activators. actives 1.8% (n = 340,000). AID 624297; further: nearly all actives have a fitted effect of over 55% in size
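First, 250 cells per well were seeded. Next, compound or vehicle (23 nL) was pinned in, plates sat 48 hr at 37 C. Finally Hoechst was added for 40 min before fluorescence scanning.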
RORgamma inh = blocks mouse ROR gamma transcriptional activity; P51450; Drosophila S2 Gal4-RORgamma UAS-luciferase reporter, 20 h; Potency, µM (titrated, usually from 53.6 µM), actives largely listed as inhibitors; actives 5.4% (n = 310,000); further: nearly all actives have a fitted effect of over 60% in size
Target sequence (P51450 whole entry, looked up, the tested form may be a part): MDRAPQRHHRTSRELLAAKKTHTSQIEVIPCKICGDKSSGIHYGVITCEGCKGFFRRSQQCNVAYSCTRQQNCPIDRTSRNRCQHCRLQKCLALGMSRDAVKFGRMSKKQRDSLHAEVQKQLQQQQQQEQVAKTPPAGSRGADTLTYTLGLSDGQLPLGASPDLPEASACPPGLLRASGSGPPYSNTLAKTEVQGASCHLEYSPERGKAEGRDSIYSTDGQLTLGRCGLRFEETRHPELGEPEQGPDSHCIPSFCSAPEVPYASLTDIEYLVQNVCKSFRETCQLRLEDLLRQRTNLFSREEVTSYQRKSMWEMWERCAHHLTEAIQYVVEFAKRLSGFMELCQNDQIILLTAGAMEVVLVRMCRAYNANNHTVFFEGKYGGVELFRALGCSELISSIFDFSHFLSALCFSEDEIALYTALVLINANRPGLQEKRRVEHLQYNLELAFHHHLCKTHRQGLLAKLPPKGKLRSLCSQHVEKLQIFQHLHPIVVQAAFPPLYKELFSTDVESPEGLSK
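Read-out: Photinus luciferase luminescence; inhibitors lower reporter signal. Insect Schneider cells with Gal4-ROR gamma fusion under metallothionein promoter, UAS reporter; 700 uM final copper sulfate induction, 20 hr, ambient temperature.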
IL-1B inflam inh = inhibitors of inflammasome signaling (IL-1 beta secretion). THP-1 LPS/ATP IL-1B secretion, AlphaLISA, 16 h; active compounds read low. activity change, % at 57.5 µM. actives 4.7% (n = 360,000); in the data active means activity change below about -50%; inconclusive means mostly about -30% to -49%
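Secreted IL-1B measured by AlphaLISA bead assay after 16 h compound exposure of THP-1 cells; compounds (final up to 57.5 uM) added 1 h before LPS (250 ng/mL) and ATP (1.25 mM) stimulation; lower signal means less secretion.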
Hits are given with their value; n = inactive; u = inconclusive; x = no result given; [ ] = dose if it differs, or a comment. In the library only some 11% were active in any assay of this set; here they are far more common. Unless noted, the call rests on the fitted dose curve; in most records, active means well fitted curve in the direction sought with a large enough effect; inconclusive means small, poorly fitted or top-dose-only effect, or another doubt; inactive means no such curve, though single readings can be large; an effect the other way counts as inactive or inconclusive.

SMILES	MCF10A rereplic	Gal4-VP16 FLuc	SW480 rereplic	RORgamma inh	IL-1B inflam inh
O=C(NCc1cccnc1)c1ccc([N+](=O)[O-])o1	14.6µM	n	2.91µM	n	-66.9
Cc1ccccc1NC(=O)c1cccc(NC(=O)c2ccccc2C(=O)O)c1	n	x	n	x	n
O=C(Nc1nccs1)c1ccc(-c2ccc(Cl)cc2Cl)o1	n	5µM	n	3.5µM	n
O=C(Nc1ccc(N2CCCC2)c(Cl)c1)c1cccnc1	u	n	n	u	n
O=C(CSc1nc(C2CCCCC2)nc2ccccc12)N1CCCC1	u	n	u	n	-81
S=C(Nc1ccccc1Cl)NC1CCCCCC1	n	10µM	u	3.55µM	n
COc1ccc(C(=O)Nc2cccc(C)c2)cc1S(=O)(=O)N1CCOCC1	18.4µM	n	u	n	n
Cc1nnc(SCC(=O)N2CC(=O)Nc3ccccc32)n1Cc1ccccc1	n	n	n[9.22 µM]	n	n
Cc1occc1C(=O)Nc1cnn(CCCC(=O)O)c1	n	n	n	n	n
O=c1oc2ccccc2c2oc3cc(O)c(O)cc3c12	n	n	n	u	n
O=C(CCN1C(=O)/C(=C\c2ccccc2)SC1=S)N1CCOCC1	n	n	n	n	-63.2
CC(C)CCCC(C)CCCC(C)CCCCC(C)CCCC(C)CCCC(C)C (configuration not stated)	n	n	n	n[10 µM]	x
COc1cccc(C2C=C(c3ccc(OC)cc3OC)Nc3nnnn32)c1 (configuration not stated)	u	n	u	n	n
O=c1c(-c2ccccc2)nc2ccccc2n1C(c1ccccc1)c1nc2ccccc2[nH]1 (configuration not stated)	x	x	x	x	-53.5
COCCn1c(=S)[nH]c2ncccc2c1=O	n	n	n	n	n
Cc1cc(C)cc(C(=O)NC(=S)Nc2ccc3c(c2)OCCO3)c1	n	3.2µM	n	u	n
Cc1ccc(S(=O)(=O)c2c(N)n(CCC(C)C)c3nc4ccccc4nc23)cc1	u	n	16µM	u	-63
COc1ccc(Br)cc1CN(C)CC(=O)NCCc1ccc(S(N)(=O)=O)cc1	n	n	n	n	n
COc1cccc(C(C)(O)c2nc(-c3cccc(C#N)c3)cs2)c1 (configuration not stated)	x	x	x	x	n
Cc1ccc(O)c(C2=Nc3ccccc3C2(C)C)c1	n	n	n	n	n
CC(NC(=O)c1c(O)c2ccccc2n(C)c1=O)c1ccccc1 (configuration not stated)	n	u	23.1µM	n	n
Oc1ccccc1/C=N/Nc1ccccc1	u	n	n	n	n
CC(C)C[C@@H](CC(=O)N[C@H](CC(=O)N[C@@H]1CCNC[C@H]1C(=O)N[C@H](CC(=O)N[C@@H](CCC(=O)O)CC(=O)O)Cc1ccccc1)C(C)C)NC(=O)[C@@H]1CNCC[C@H]1N	x	n	x	n	x
Cn1c(=O)c2cc(NC(=S)NCc3ccccc3F)ccc2n1Cc1cccc(C(F)(F)F)c1	x	x	x	x	n
CCOC(=O)/C(C)=C1\NC(C)(C)Cc2ccccc21	n	n	n	n	n
SMILES	MCF10A rereplic	Gal4-VP16 FLuc	SW480 rereplic	RORgamma inh	IL-1B inflam inh
CCCCNc1c(-c2ccc(OC)c(Sc3ccc(OC)cc3)c2)nc2ccccn12	u	x	u	x	-104
CCSc1nc(N2CCOCC2)c2c(c1C#N)CCCC2	u	n	n	n	n
C/C(=N\NC(=O)C(C)Oc1ccc([N+](=O)[O-])cc1)c1ccccn1 (configuration not stated)	15µM	2.2µM	6.5µM	1.1µM	n
O=c1ccc2ccc(Oc3ccc([N+](=O)[O-])cc3[N+](=O)[O-])cc2o1	u	u	u	10µM	x
C#CCOCCOCCOCCNc1nc(N2CCN(C(=O)CCCCCCCCCCNC(=O)Cn3cc(CCCCCN)nn3)CC2)nc(N2CCN(C(=O)CCCCCCCCCCNC(=O)Cn3cc(C[C@@H](C)O)nn3)CC2)n1	23.1µM	x	n	x	-77.4
CN(CCc1ccccc1)C(=O)c1ccc(NC(=O)Cc2ccc([N+](=O)[O-])cc2)cc1	n	x	n	x	u
CC(=O)Nc1ccc(S(=O)(=O)n2cnc3cc(C)c(C)cc32)cc1	n	11µM	n	n	n
CCc1nc2ccccc2c(C(=O)Oc2cccc3cccnc23)c1C	u	n	n	n	n
CC(=O)OC[C@@H]1O[C@H](C/C=N\OC[C@@H](C)[C@H](OCc2ccccc2)C(C)C)C=C[C@@H]1OC(C)=O	x	n[10 µM]	x	n[10 µM]	x
CC(=O)OC[C@@H]1O[C@@H](O/N=C2/C[C@@H](O)[C@@H](O)[C@@H]3[C@@H]4C(=O)N([C@@H](C)c5ccccc5)C(=O)[C@H]4CC[C@H]23)[C@H](OC(C)=O)[C@H](OC(C)=O)[C@@H]1OC(C)=O	x	n[10 µM]	x	n[10 µM]	x
COc1ccc(/C=C/C(=O)Nc2cccc(S(=O)(=O)NC3=NCCCCC3)c2)cc1	n	n	n	n	n
O=C(Nc1cccc(S(=O)(=O)N2CCCC2)c1)[C@@H]1O[C@H](CO)[C@@H](O)[C@H]1O	x	x	x	x	-76
Cc1cc(Cl)c(S(=O)(=O)N2CCN(c3ccc(F)cc3)CC2)cc1OCC(N)=O	n	n	n	n	n
C=CCn1ccc(=NC=C(C#N)C#N)c2ccccc21	n	n	n	n	-69
COc1ccccc1N(CC(O)Cn1c2ccccc2c2ccccc21)S(=O)(=O)c1ccccc1 (configuration not stated)	n	n	u	u	-100.9
CCOc1ccc(NC(=S)Nc2ccc(OC(F)(F)F)cc2)cc1	n	u	n	u	n
CCOC(=O)C1=C(C)NC(=S)NC1c1ccc(-c2cccc(Cl)c2C)o1 (configuration not stated)	u	8.9µM	u	4µM	n
CC(C)CCNC(=O)C1CC2Cn3c(nc4cc(Cl)c(Cl)cc43)C2N1C (configuration not stated)	n	x	n[9.22 µM]	x	n
Cc1noc(C)c1-c1nccc(NCc2ccccc2)n1	x	n	x	n	x
COC(=O)C(C(C)=O)C(NC(=O)OC(C)(C)C)c1ccccc1 (configuration not stated)	x	n	x	n	x
c1ccc(N2CCN(c3ccccc3)C2c2ccncc2)cc1	n	n	n	u	-69
CCCCOc1ccc(C(=O)OCC(=O)N2CCOCC2)cc1	n	n	n	n	n
COc1cc(-c2nnc(SCC(=O)N(Cc3ccccc3)C(C)(C)C)o2)cc(OC)c1OC	n	n	n	n	-56
O=C(Nc1nccs1)c1ccc([N+](=O)[O-])cc1	n	n	n	8.91µM	n
CC(NCc1ccc(OCc2ccc(Cl)cc2)cc1)C(O)c1ccccc1 (configuration not stated)	18µM	u	u	35µM	-103

High-throughput results (PubChem BioAssay)
